IL1B secr inh: blocks inflammasome-driven IL-1 beta release. THP-1 LPS/ATP IL-1B secretion, AlphaLISA, 16 h; stronger effect = lower value. activity change, % at 57.5 µM. actives 4.7% (n = 360,000). AID 743279; in the data active = activity change below about -50%; inconclusive = mostly about -30% to -49%
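Secreted IL-1B measured by AlphaLISA bead assay after 16 h compound exposure of THP-1 cells; compounds (final up to 57.5 uM) added 1 h before LPS (250 ng/mL) and ATP (1.25 mM) stimulation; lower signal means less secretion.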
HT1080NT lethal: kills 2HG-producing HT-1080-NT fibrosarcoma cells. HT-1080-NT fibrosarcoma viability, CellTiter-Glo ATP luminescence, 48 h. Potency, µM (series often up to 46.1 µM), for the others: at the highest dose activity, negative = less viability, hits mostly cytotoxic. actives 1.6% (n = 360,000). AID 686970;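 also: NT is the 2HG producing partner of a matched IDH1 knockdown line; potency is read from the fitted curve at half-maximal effect; 0% = DMSO-treated cells and -100% = media-only wells without cells; nearly all actives have a fitted effect of over 55% in size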
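Fibrosarcoma NT cells, 750 per well in 5% FBS RPMI, were exposed to compound for 48 hours. Viability: CellTiter-Glo luminescence.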
TDP1 cell CPT: DT40-hTDP1 cell growth loss with CPT | actives 12% (n = 420,000) | Potency, µM (top dose mostly 46.2 µM), for inactives: top-dose activity change, negative = growth inhibition, most hits filed as inhibitors | chicken DT40 Tdp1-/-;hTDP1 cells + 20 nM CPT, ATP luminescence, 48 h; also: potency is read from the fitted curve at half-maximal effect; nearly all actives have a fitted effect of over 55% in size
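Cell growth measured by CellTiter-Glo luminescence after a minimum 48 h, 37 C compound exposure with 20 nM CPT in Tdp1-knockout DT40 cells stably expressing hTDP1, seeded 400/well; qHTS titration format.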
TDP1 cell noCPT: qHTS for Inhibitors of human tyrosyl-DNA phosphodiesterase 1 (TDP1): qHTS in cells in absence of CPT; DT40 Tdp1-/- hTDP1 cells, no CPT, ATP luminescence, 48 h; Potency, µM (titrated, usually from 46.2 µM), for inactives: top-dose activity change, negative = growth inhibition, usual class: inhibitors; actives 15% (n = 420,000); also: potency is read from the fitted curve at half-maximal effect; nearly all actives have a fitted effect of over 55% in size
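Cells were dispensed at 400 per well, compounds added by pin tool, plates incubated ≥48 hr at 37 °C, then CellTiter-Glo added for 30 min at room temperature before luminescence reading. Line: DT40 Tdp1-/- complemented with hTDP1; camptothecin omitted.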
HT1080 IDH1KD tx: toxicity to HT-1080 IDH1 knockdown cells (counter line); HT-1080 IDH1 knockdown viability, ATP luminescence, 48 h; Potency, µM (top dose mostly 46.1 µM), without a hit: at the highest dose activity, negative = toxicity, actives largely listed as cytotoxic; actives 2% (n = 360,000); AID 686971;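 also: potency is read from the fitted curve at half-maximal effect; 0% = DMSO wells and -100% = cell-free medium wells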
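HT-1080-IDH1KD cells (IDH1 knocked down), 750/well in RPMI with 5% FBS, treated with compound 48 h at 37 degrees C. Viability by CellTiter-Glo luminescence, normalised to DMSO and no-cell wells; concentration-response curves classed.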
ELG1 repair inh: blocks ELG1-dependent DNA repair in HEK293T cells; HEK293T ELG1-luciferase reporter, luminescence, 16 h; DNA damage induced by 5-fluorouridine; Potency, µM (titrated, usually from 46.1 µM), for inactives: at the top dose activity change, negative = inhibition, actives largely listed as inhibitors; actives 2.3% (n = 330,000); also: potency is read from the fitted curve at half-maximal effect; nearly all actives have a fitted effect of over 55% in size
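Quantitative HTS, concentration-response format. 2,000 cells/well co-treated with 5-fluorouridine and compound, 16 hr in 5% CO2 at 37 °C; ONE-Glo luminescence read after 30 min.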
Active calls of the source: *; u = inconclusive; x = no result given; ! = repeats disagree; [ ] = dose if it differs, or a comment. Only some compounds are listed: those with a hit (about 19% of all), similar ones and a draw of the others. Unless noted, calls follow the shape of the dose curve; as a rule, active = well fitted curve in the direction sought with a large enough effect; inconclusive = small, poorly fitted or top-dose-only effect, or another doubt; inactive = no such curve, though single readings can be large; an effect the other way counts as inactive or inconclusive. Unless noted, % is scaled to controls: 0 for no effect and ±100 for the full control effect.

SMILES	IL1B secr inh	HT1080NT lethal	TDP1 cell CPT	TDP1 cell noCPT	HT1080 IDH1KD tx	ELG1 repair inh
Fc1ccc(Nc2nc3ccccc3n3cnnc23)c(F)c1	x	x	-1.3%	-20.8%	x	x
CCOC(=O)C1CCN(C(=O)c2cccc(NS(=O)(=O)c3ccc(F)c(F)c3)c2)CC1	-101.0*	15.1%	-10.1%	-11.6%	2.5%	-4.9%
COCC(C)n1c(C)cc(C(=O)CSc2nc3ccccc3c(=O)[nH]2)c1C (stereo unspecified)	21.2	u	u	20.6µM*	u	16.4µM*
CN1C(N)=NC(=O)/C1=C\c1ccc(Br)cc1	u	-8.2%	-1.5%	-21.2%	3.6%	10.0%
O=C(N/N=C/c1cccc(C(F)(F)F)c1)c1ccc(O)cc1	-81.0*	-10.3%	5.2%	-25.4%	-10.6%	17.0%
CCn1c(S(=O)(=O)O)nc2ccccc21	4.6	12.3%	3.8%	7.8%	17.2%	16.9%
CN1CCN(c2ncc3c(n2)CCN(Cc2ccc(Br)s2)C3)CC1	x	x	23.1µM*	14.6µM*	x	x
CCOc1ccc(-c2noc(CSc3nnc(Cc4ccccc4)n3-c3cccc(C)c3)n2)cc1	x	x	18.4µM*	13µM*	x	x
Cc1ccc(N(C)S(=O)(=O)c2ccc3[nH]c(=O)ccc3c2)cc1	x	x	-12.8%	u	x	x
CCOc1ccc(OCC)c(NC(=O)C2CCN(c3nnc(-n4cccc4)s3)CC2)c1	x	x	-16.9%	13.5%	x	x
Oc1ccc2ccccc2c1C=NNc1ccccn1	126.5	u	3.26µM*	4.61µM*	u	x
Cc1ccc(S(=O)(=O)N(C)C)cc1NC(=O)CSc1ccc2c(c1)OCCO2	11.3	4.5%	2.9%	7.7%	1.0%	-18.4%
CCOC(=O)c1c(S(=O)(=O)N2CCCC(C(=O)NCc3cccc(OC)c3)C2)c(C)n(C)c1C (stereo unspecified)	x	x	-28.7%	-29.3%	x	x
Cc1nn(CC(=O)NCc2ccc(F)cc2)c2ccccc12	x	x	-16.4%	-18.2%	x	x
CCC[N+](CC#CCO)(CC#Cc1ccccc1)CCC	-2.6	14.5%	0.7%	-3.2%	14.8%	u
Cc1cccc(NC(=O)c2nc[nH]c2C(=O)NCCCCCCNC(=O)c2[nH]cnc2C(=O)Nc2cccc(C)c2)c1	1.2	19.4%	11.6µM*	23.1µM*	19.4%	9.2µM*
NC(=O)NCC(c1ccccc1)C1CCCCC1 (stereo unspecified)	-6.5	0.5%	u	u	-1.5%	-0.1%
N=c1c(-c2nc3ccccc3[nH]2)cc(C(=O)c2ccco2)nn1-c1ccccc1	0.0	-1.9%	2.59µM*	3.26µM*	-0.4%	16.4µM*
COc1ccc(CNC(=O)C2CCN(c3nnc(-n4cccc4CNc4ccc(C)cc4)s3)CC2)c(OC)c1	x	x	16.4µM*	13µM*	x	x
CC1(c2ccc(Cl)cc2)NC(=O)N(CC(=O)Nc2ccc(N3CCCCC3)cc2)C1=O (stereo unspecified)	-14.8	5.5%	u	-29.2%	-3.4%	4.3%
CC(C)[C@H](N)c1nnc(SCc2ccc(Cl)cc2)o1	6.1	-24.2%	-27.0%	-18.0%	-13.7%	-1.6%
C/C(CC(=O)Nc1ccc(Cl)c(C(F)(F)F)c1)=N\NC(=O)c1cnccn1	-71.7*	u	u	-26.5%	u	8.7%
COC(=O)c1ccccc1NC(=O)C1CCCN(S(=O)(=O)c2ccc(F)cc2)C1 (stereo unspecified)	-1.2	14.6%	14.6µM*	10.3µM*	10.8%	u
CC(C)C[C@@H]1CN=C(N)N1C[C@@H]1CCCN1C[C@@H](C(C)C)N1C[C@@H](Cc2ccccc2)N(CCc2ccc(Cl)c(Cl)c2)C1=N	u	-3.6%	-2.6%	-13.5%	0.1%	2.3%
CCOC(=O)N1CCN(C(=O)CSc2ccc(-c3ccc(OC)c(OC)c3)nn2)CC1	-10.9	2.8%	u	u	3.2%	u
SMILES	IL1B secr inh	HT1080NT lethal	TDP1 cell CPT	TDP1 cell noCPT	HT1080 IDH1KD tx	ELG1 repair inh
CC(C)NC(=O)c1ccccc1NC(=O)C(C)Oc1ccccc1 (stereo unspecified)	-2.0	0.8%	-27.2%	-0.7%	-4.7%	-3.6%
Cc1ccc2[nH]c3c(c2c1)CN(C(=O)CN1CCN(Cc2ccc4c(c2)OCO4)CC1)CC3	-21.4	20.6µM*	u	u	u	u
CCOC(=O)c1sc(NC(=O)c2ccc(=O)[nH]c2)nc1C	6.8	19.4%	-5.9%	-12.2%	0.2%	2.3%
CC(C)c1ccc(NC(=O)CSc2nc3ccccc3nc2Cc2ccccc2)cc1	x	x	u	-24.2%	x	x
Cc1cc(NCc2ccccc2)n2ncnc2n1	22.7	2.3%	u	11.6µM*	1.6%	-8.1%
CCOC(=O)c1ccc(Nc2nc(-c3cccnc3)nc3ccccc23)cc1	-21.4	14.6µM*	16.4µM*	9.2µM*	u	u
Cc1cc2nc(C(C)(C)C)c(Cc3ccsc3)n2c(C)c1Br	68.6	29.1µM*	u	u	u	x
O=C(Nc1cccc(C(=O)NC2CCCC2)c1)c1ccccc1	u	-4.7%	u	u	-11.0%	-1.8%
C/C(CC(=O)Nc1ccc(OCc2ccccc2)cc1)=N\NC(=O)C(=O)Nc1ccc(C)c(Cl)c1	6.5	18.4µM*	u	18.4µM*	u	u
Cc1cc(N2CCN(C)CC2)nc2ccc(NC(=O)CCC(=O)N3CCN(c4ccc([N+](=O)[O-])cc4)CC3)cc12	-21.8	20.6µM*	25.9µM*	18.4µM*	16.4µM*	u
CSCCC(=O)N1CCC(CCC(=O)NC2CC2)CC1	0.0	6.4%	-13.8%	-13.8%	1.4%	4.3%
CCN=C1S/C(=C\c2ccc(N3CCOCC3)cc2C)C(=O)N1CC	10.3	0.1%	2.91µM*	2.31µM*	-3.2%	5.8µM*
Cc1cc(=O)n(C(C)C(=O)N2CCCc3ccccc32)c2c1c(C)nn2-c1ccccc1 (stereo unspecified)	x	x	16.4µM*	u	x	x
CC(C)C[C@@H]1CN=C(N)N1C[C@@H]1CCCN1C[C@H](C)N1C[C@@H](Cc2ccccc2)N(CCc2ccc(Cl)c(Cl)c2)C1=N	0.0	0.2%	18.4µM*	u	-2.7%	-4.0%
C[n+]1ccc(/C=C/c2ccc(F)cc2)c2ccccc21	x	x	8.91µM*	12.6µM*	x	x
CC1=C(C(=O)N2CCN(c3ccccc3)CC2)C2(CCCCC2)OC1=O	x	x	-24.5%	-27.4%	x	x

Screening results (PubChem)
